Source: PubChem
AmpC detergent: AmpC beta-lactamase inhibition with detergent present; P00811; AmpC hydrolysis of nitrocefin, absorbance 480 nm, 0.01% Triton; Potency, µM (top dose mostly 114 µM), hits mostly inhibitors; actives 0.041% (n = 370,000); AID 485294; note: nearly all actives have a fitted effect of over 25% in size
Target sequence (P00811 whole entry, looked up): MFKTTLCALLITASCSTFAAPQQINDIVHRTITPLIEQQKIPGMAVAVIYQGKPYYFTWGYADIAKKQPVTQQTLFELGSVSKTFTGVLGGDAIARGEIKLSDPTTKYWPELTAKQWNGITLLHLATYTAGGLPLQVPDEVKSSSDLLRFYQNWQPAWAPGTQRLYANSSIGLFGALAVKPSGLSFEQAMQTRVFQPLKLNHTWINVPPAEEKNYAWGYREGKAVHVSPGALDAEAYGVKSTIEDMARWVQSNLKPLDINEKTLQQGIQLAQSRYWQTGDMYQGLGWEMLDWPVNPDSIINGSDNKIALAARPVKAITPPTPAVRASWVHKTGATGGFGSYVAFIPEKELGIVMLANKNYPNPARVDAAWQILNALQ
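20 mM phosphate pH 7.0 + 0.01% (detergent screen) or 0.0001% Triton X-100; 5.3 nM AmpC reagent; cpd preinc 15 min RT; nitrocefin (800 uM stock) to start; A480 q20 s × 4 min; Activity was normalised to no-enzyme and no-compound control wells.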
AmpC no deterg: AmpC beta-lactamase inhibition without detergent; actives 0.52% (n = 330,000); Potency, µM (doses to about 57.1 µM), hits mostly inhibitors; AID 485341; P00811; AmpC nitrocefin hydrolysis, absorbance 480 nm, 0.0001% Triton; note: nearly all actives have a fitted effect of over 20% in size
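AmpC (5.3 nM in the dispensed reagent) in 20 mM phosphate pH 7.0 with 0.01% (detergent screen) or 0.0001% Triton X-100 was preincubated with compounds for 15 min at room temperature. Nitrocefin was then added from an 800 uM solution, and hydrolysis was followed at 480 nm.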
FMDV antiviral: antivirals against foot and mouth disease virus; FMDV antiviral cell-based qHTS; Potency, µM (doses to about 57.9 µM), actives largely listed as inhibitors; actives 1.2% (n = 410,000); AID 1159524; calls by dose curve; tested in HEK293T cells; note: read-out not given here; nearly all actives have a fitted effect of over 45% in size
HCMV inh: inhibitors of human cytomegalovirus; actives 4.5% (n = 410,000); activity change, negative = inhibition, % at 57.5 µM; HFF cells, HCMV-luciferase reporter, 72 h; active compounds read low; in the data active = activity change below about -60%; inconclusive = no clear call, values can overlap the other calls; inactive = above about -39%
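Cell-based, HFFs, 1000 cells/well, 16 h 37C; cpds in DMSO + HCMV-luc, MOI 1 PFU/cell; 72 h 37C; OneGlo luminescence after 5 min RT; norm. to buffer vs Salinomycin 10uM.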
HCV inhibitor: blocks hepatitis C virus; Huh7.5.1 HCVcc-Cre infection, luciferase reporter, 44 h; Potency, µM (top dose mostly 41.8 µM), usual class: inhibitors; actives 3.4% (n = 340,000)
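Cells seeded at 1,000/well and cultured 4 h, then compounds added followed by HCVcc-Cre virus (~0.5 moi). After 44 h further culture, luciferase substrate was added, plates held 15 min at room temperature, and luminescence read for 15 sec.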
Of the large screens only hits and unclear results are named; the others gave an inactive call; ! = not active in a repeat. Hits are enriched below; roughly 7.3% of the tested compounds scored in any of these assays. Unless noted, calls come from the whole dose curve; as a rule, active = well fitted curve in the direction sought with a large enough effect; inconclusive = small, poorly fitted or top-dose-only effect, or another doubt; inactive = no such curve, though single readings can be large; an effect the other way counts as inactive or inconclusive.

Clc1ccc(CN2C3=NCCN3c3ccccc32)cc1	AmpC detergent inconclusive, HCV inhibitor 12.6µM
N#CCc1ccc(C(=O)c2ccccc2F)s1	AmpC no deterg 0.79µM, HCV inhibitor inconclusive
O=C(Cn1cc(S(=O)(=O)Cc2cccc(Cl)c2)c2ccccc21)Nc1ccccc1Cl	none (no result: AmpC no deterg, HCV inhibitor)
CN(Cc1ccccc1)C(=O)C1CCC(CNS(=O)(=O)c2cccc3cccnc23)CC1 (stereo not drawn)	HCMV inh -62, HCV inhibitor inconclusive
CCOC(=O)/C(=C\c1cccnc1)C(=O)c1cc(C(C)=O)c(Nc2ccccc2)s1	FMDV antiviral 4µM, HCV inhibitor inconclusive (no result: HCMV inh)
CCc1noc(C)c1C(=O)Nc1nc(-c2ccc(OC)c(OC)c2)cs1	FMDV antiviral 18µM, HCV inhibitor inconclusive
COc1cc2[nH]c(=O)n(CCCCCC(=O)N3CCN(c4ccc(Cl)cc4)CC3)c(=O)c2cc1OC	AmpC detergent inconclusive, FMDV antiviral 18µM (no result: AmpC no deterg, HCV inhibitor)
O=C(Nc1ccccc1)c1c(F)c(F)c(F)c(F)c1F	HCMV inh inconclusive, HCV inhibitor inconclusive (no result: FMDV antiviral)
Cc1nn(C(=O)CCCC(=O)NCc2ccccc2)c2ccccc12	HCV inhibitor 22µM
N#CCC(=O)Nc1ccc(C(=O)NCc2cccc(Cl)c2)cc1	AmpC no deterg 18µM
COC(=O)c1ccc2c(=O)n(CCCCCC(=O)N3CCN(c4cc(Cl)ccc4C)CC3)c(=O)[nH]c2c1	FMDV antiviral 14µM (no result: AmpC no deterg, HCV inhibitor)
O=C(CNC(=O)c1ccc(OC(F)F)cc1)Nc1cccc(S(=O)(=O)N2CCCC2)c1	HCV inhibitor inconclusive
CC1CCCC(C)N1C(=C(Cl)Cl)C(=C1SCCS1)[N+](=O)[O-] (stereo not drawn)	HCMV inh -69, HCV inhibitor inconclusive
Cc1ccccc1OCc1ccc(-c2nc(C#N)c(NCc3cccnc3)o2)o1	FMDV antiviral inconclusive, HCMV inh inconclusive (no result: AmpC no deterg, HCV inhibitor)
Cc1nc(-c2ccc(S(=O)(=O)N3CCOCC3)cc2)cs1	none
COc1ccc(CNC(=O)C[C@H]2C(=O)N(CCc3ccccc3)C[C@@H]2Cc2ccccc2)cc1	none
Cc1ccc(C(=O)NC2CCCc3c2cnn3-c2ccc(F)cc2F)cn1 (stereo not drawn)	HCMV inh -86 (no result: FMDV antiviral, HCV inhibitor)
O=C(C[C@H]1CC[C@H]2[C@@H](COC[C@@H](O)CN2C(=O)c2cnccn2)O1)NCc1ccc(Oc2ccccc2)cc1	HCMV inh -68 (no result: AmpC detergent, AmpC no deterg, HCV inhibitor)
Cc1ccccc1NC(=O)N[C@H]1CC[C@@]23CCCN2C(=O)CCC[C@H]3C1Cc1ccccc1 (stereo partly drawn)	none (no result: AmpC detergent, AmpC no deterg, FMDV antiviral, HCV inhibitor)
O=C(c1cnccn1)N1CCc2ccccc2C1	HCMV inh -100
COc1ccc(-c2cc(C(=O)Nc3c(C)nn(Cc4ccccc4C)c3C)no2)cc1	none (no result: AmpC no deterg, HCV inhibitor)
CCOC(=O)N1CCN(C(=O)c2ccc(Cl)c(S(=O)(=O)N3CCCC3)c2)CC1	none
O=C1N2c3ccccc3CCc3cccc(c32)C1(O)C(F)(F)F (stereo not drawn)	FMDV antiviral inconclusive, HCMV inh -61
CO[C@@H]1CN(C)C(=O)c2ccc(NC(=O)C3CCCC3)cc2OC[C@@H](C)N(Cc2ccc(F)cc2)C[C@H]1C	HCMV inh -63 (no result: AmpC detergent, AmpC no deterg, HCV inhibitor)
CCOC(=O)c1c(-c2ccc(C)cc2)csc1NC(=O)c1nc(SCC)ncc1Cl	FMDV antiviral inconclusive (no result: AmpC no deterg, HCV inhibitor)
COc1ccc(CC(=O)N(Cc2ccccc2)c2cccc(C)c2)cc1OC	FMDV antiviral inconclusive, HCMV inh inconclusive (no result: HCV inhibitor)
O=C(COC(=O)c1cnccn1)Nc1ncc(C(F)(F)F)cc1Cl	none (no result: AmpC detergent)
COCCn1c(-c2ccc(Br)cc2)csc1=Nc1cccnc1	FMDV antiviral 32µM, HCV inhibitor inconclusive
COc1cccc(/C=N/n2nnnc2N)c1OCc1ccccc1Cl	HCV inhibitor inconclusive
COc1ccc(CCNC(=O)c2ccc3c(c2)sc2nc(-c4ccccc4)cn23)cc1OC	none (no result: AmpC no deterg, HCMV inh, HCV inhibitor)
O=C(Cn1cnc2c(oc3nc4c(cc32)CCCC4)c1=O)Nc1cccc(Cl)c1	HCV inhibitor 25µM
CCC(=O)NCc1nc2ccccc2n1Cc1ccccc1F	HCMV inh -99
O=C(O)c1cccc(NC(=O)c2cccc(S(=O)(=O)Nc3cccc([N+](=O)[O-])c3)c2)c1	none
CCc1nc(NCC2CCCO2)c2oc3ccccc3c2n1 (stereo not drawn)	HCMV inh -84, HCV inhibitor inconclusive
O=C(c1ccco1)N1CCN(CC(O)COc2ccc3oc4ccccc4c3c2)CC1 (stereo not drawn)	AmpC detergent inconclusive, HCMV inh inconclusive, HCV inhibitor 13µM (no result: FMDV antiviral)
CCCOc1ccc(C(=O)CCN2CCCCC2)cc1	none
CN(Cc1ccccc1)C(=O)c1cccc(NC(=O)Cc2cccc([N+](=O)[O-])c2)c1	FMDV antiviral inconclusive, HCMV inh inconclusive, HCV inhibitor 2.8µM (no result: AmpC detergent)
Cc1ccccc1NC(=O)CSc1nnc(C)c2ccccc12	none
CCOC(=O)C1CCN(C(=O)C(C)N(c2ccc(Oc3ccccc3)cc2)S(C)(=O)=O)CC1 (stereo not drawn)	FMDV antiviral inconclusive, HCV inhibitor 10µM
O=C1CCCC2=C1C(c1ccc(Cl)cc1)C1C(=O)c3ccccc3C1=N2 (stereo not drawn)	FMDV antiviral inconclusive, HCMV inh -70, HCV inhibitor inconclusive
C=CCn1c(SCC(=O)Nc2sccc2C(N)=O)nc2ccc(Cl)cc2c1=O	AmpC detergent inconclusive, FMDV antiviral inconclusive, HCMV inh -82, HCV inhibitor 7.9µM
O=C(Nc1ccc(N2CCN(C(=O)c3ccco3)CC2)cc1)c1ccc2c(c1)OCO2	none
COc1ccc(-c2nc3cnc(N(C)C)nc3n(C)c2=O)cc1	none (no result: AmpC detergent, AmpC no deterg, HCMV inh, HCV inhibitor)
O=C(c1cnccn1)N1CCC2(CC1)CCN(c1ccccc1)CC2	none (no result: AmpC detergent, AmpC no deterg, HCMV inh, HCV inhibitor)
Cc1nn(S(=O)(=O)c2ccc(Cl)cc2)c(C)c1Sc1ccc([N+](=O)[O-])cc1	FMDV antiviral inconclusive, HCMV inh -77.5, HCV inhibitor inconclusive
CCOC(=O)C1=C(CC)Nc2ccccc2N/C1=N\S(=O)(=O)c1ccccc1OC	none
COC(=O)c1sc2cccc(F)c2c1S(=O)(=O)N1CCN(c2cccc(OC)c2)CC1	none (no result: AmpC no deterg, HCV inhibitor)
C=CCn1c(SCC(=O)Nc2ccccc2F)nc2ccccc2c1=O	HCMV inh inconclusive
COc1cc(CN2C(=O)CC[C@@H]3CN(Cc4ccccn4)CC[C@@H]32)cc(OC)c1OC	none (no result: AmpC detergent, AmpC no deterg, HCMV inh, HCV inhibitor)
N#Cc1ccsc1NC(=O)c1cccc([N+](=O)[O-])c1	HCV inhibitor 10µM
CCN(CC)CCOc1ccc(/C(=C(/Cl)c2ccccc2)c2ccccc2)cc1	AmpC detergent inconclusive, FMDV antiviral inconclusive, HCMV inh -71!, HCV inhibitor 7.9µM
N#C/C(=C/c1ccc(N2CCCCCC2)o1)c1cccc(F)c1	HCMV inh -81, HCV inhibitor inconclusive
